Among all 340,000 compounds or so, about 8,500 (2.5%) were called active. The sample as a whole holds a higher share of actives than the screen did. A number with no mark means an inactive call.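 Rule for the calls: active = melting temperature shift of at least 10% of the positive control shift, at one fixed dose; inactive = the rest.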
The compounds below were run on Glutamate receptor ionotropic, NMDA 3A (GRIN3A) ligand-binding domain (assay: binders of NR3A ligand-binding domain, primary screen, biophysical, differential scanning fluorimetry, uHTS (AID 1259313)). Conditions: NR3A LBD differential scanning fluorimetry, at 25 µM, hits give high values, 0% = protein alone, 100% = glycine-bound protein.

Compound | Tm shift relative to glycine control
COc1ccc(CNC(=O)COc2cccnc2[N+](=O)[O-])cc1 | 1.77%
Cc1cccc(NC(=O)CCn2c(=O)oc3ccccc32)c1 | -0.8%
Cc1ccc(N2CCN(S(=O)(=O)N(C)C)CC2)cc1Cl | 1.66%
COc1ccc2c(c1)C(SCC(=O)NCc1ccccc1)CC(C)(C)O2 (centres undefined) | -0.16%
Cc1ccc(NC(=O)Cn2cnc3c(OCc4ccccc4)ncnc32)cc1C | -1.41%
CCOC(=O)C1CCN(Cc2ccc(-c3ccccc3)cc2)CC1 | -0.95%
CN(C)CCCn1c(N)c(C#N)c2nc(C#N)c(C#N)nc21 | -3.53%
CCOCCOC(=O)C1=C(C)N(C)C(=O)NC1c1ccccc1F (centres undefined) | -1.72%
O=C(/C=C\NCC(=O)c1ccccc1)c1ccccc1 | 12.7% (active)
O=C(Nc1ccccc1-c1ccccc1)c1ccccc1[N+](=O)[O-] | -0.71%
CN(CCO)c1ccc(/C=N/Nc2nncc3ccccc23)cc1 | 3.23%
Cc1ccc(-n2nc3c(=O)n(C(C)C(=O)NCc4ccc5c(c4)OCO5)nc(C)c3c2C)cc1 (centres undefined) | 0%
C=C(C)C1CC=C(C)/C(=N/NC(=O)CCCNc2cccc(C)c2)C1 (centres undefined) | -0.09%
Cc1ccc(NC(=O)O/N=C/c2cccc([N+](=O)[O-])c2)cc1 | 15.8% (active)
CCOC(=O)CN1C(=O)C(=O)c2cc(C)ccc21 | 0.43%
O=[N+]([O-])c1cc(Br)c(O)c(/C=N/Nc2nc3ccccc3s2)c1 | 24.4% (active)
COc1cccc(CNS(=O)(=O)c2csc(C(N)=O)c2)c1 | 2.62%
Cc1cc(Cl)c(S(=O)(=O)Nc2ccc3c(c2)OCCO3)cc1OCC(N)=O | 5.63%
CNC(=S)N1CCC(NC(=O)C(Cc2ccc(F)cc2)NC(C)=O)CC1 (centres undefined) | -1.22%
O=C(Nc1nnc(SCc2ccc(Cl)cc2Cl)s1)C1COc2ccccc2O1 (centres undefined) | 15.3% (active)

Compound | Tm shift relative to glycine control
CSc1cccc(NC(=S)N(Cc2ccccc2)Cc2ccccn2)c1 | -4.28%
O=C(NCCc1ccccc1Cl)C1CCC(=O)N(CCCc2ccccc2)C1 (centres undefined) | 3.05%
COc1cc(/C=C(\C#N)c2nc3ccccc3[nH]2)ccc1O | 28.5% (active)
CCN(CC)CCNCc1ccc(OCc2ccc(Cl)nc2)c(OC)c1 | 8.95%
CNC(=O)c1sc(Nc2ccc(OCc3ccccc3)cc2)nc1C | 33.7% (active)
Cc1cccc(N2CCN(C(=O)CN(C)S(=O)(=O)c3ccc4c(c3)CCC(=O)N4)CC2)c1C | 0.4%
CCc1ccc(Nc2n[n+](-c3ccccc3)c(-c3cccc(Cl)c3Cl)s2)cc1 | 16% (active)
Cc1ccc(-c2cn3cc([N+](=O)[O-])ccc3n2)cc1 | 0.72%
COc1ccc2c(CC(=O)OCC(=O)NC(N)=O)coc2c1 | -1.31%
NC1=NC(=O)S/C1=C\c1ccc(O)cc1 | 32.2% (active)
COc1cc2[nH]c(=S)n(CCN3CCCCC3C)c(=O)c2cc1OC (centres undefined) | -1.68%
COc1ccc(Br)cc1CN(C)CC(=O)Nc1cc([N+](=O)[O-])ccc1OC | -12.7%
COc1ccc(N(CC(=O)NC2CCCCCCC2)S(=O)(=O)c2c(C)nn(C)c2C)cc1 | -1.2%
COc1ccc(Nc2ccc3ccccc3c2)cc1 | 1.95%
CCOc1cc(-c2noc(CCCC(=O)NC3CCCCC3)n2)ccc1OC | -2.03%
O=C(NN1C(=O)C2C3C=CC(O3)C2C1=O)c1ccccc1 (centres undefined) | -2.22%
CCOCCCNC(=O)C(=O)NCCCOCC | -0.68%
COc1ccc(/C=C/CN2CCCC(C(=O)c3cc(F)ccc3F)C2)cc1 (centres undefined) | -1.5%
Cc1onc(-c2c(F)cccc2Cl)c1C(=O)Nc1cccc(S(=O)(=O)N2CCCCC2)c1 | -2.74%
COc1cccc(C=CC(=O)C=CC=Cc2ccccc2)c1 | -1.98%

Compound | Tm shift relative to glycine control
O=c1[nH]c2cccnc2n(CCNc2ncc(C(F)(F)F)cc2Cl)c1=O | -2.11%
O=C1C=C(NCCNc2c(F)c(F)c(CO)c(F)c2F)CCC1 | -8.05%
N#CC1(Nc2ccc(-c3ccc(Cl)cc3)cc2)CCCC1 | 20.4% (active)
CN(C)c1ccc(/C=C/C(=O)c2ccc(O)cc2)cc1[N+](=O)[O-] | 5.36%
N#C/C(C(=S)Nc1ccccc1)=C1/NN=C(N2CCOCC2)N1c1ccccc1 | 1.45%
CCC(C)(C)NC(=O)C(c1cccc(OC)c1OC)N(CC(C)C)C(=O)CCC(=O)Nc1cc(C)on1 (centres undefined) | -1.85%
Cc1cc(NS(=O)(=O)c2ccc(NC(=S)NC(=O)c3ccc(F)cc3Cl)cc2)no1 | 0.87%
O=C(Nc1ccc(OCC(=O)N2CCOCC2)cc1)c1cc(F)c(F)cc1Cl | -1.28%
COc1ccccc1CNC(=O)c1cc(=O)c2ccccc2o1 | -2.39%
CCCc1cc(C(=O)Nc2ccc(C(=O)OC)cc2)cs1 | -10.4%
O=C(Nc1ccc2nc3n(c(=O)c2c1)CCCC3)c1ccc(Cl)nc1 | -1.29%
O=S(=O)(c1ccc(F)cc1)N1CCN(C(=S)NC2CCCC2)CC1 | 1.46%
N#Cc1ccc(C(c2nnnn2CCc2ccccc2)N2CCCCCC2)cc1 (centres undefined) | 1.53%
O=C(CN1CCOCC1)Nc1c2c(nc3c1CCC3)CCC2 | 10.2% (active)
Nc1nonc1-n1nnc(C(=O)N/N=C\c2ccncc2)c1CN1CCCCC1 | 0.45%
O=C(COc1ccc([N+](=O)[O-])cc1Cl)Nn1cnnc1 | 1.68%
CCOc1ccc(N/C(N)=N/c2nc(C)c(C)c(=O)[nH]2)cc1 | 2.12%
Cc1ccc(S(=O)(=O)N(C)CC(=O)NCCc2c[nH]c3ccccc23)cc1 | 1.04%
C#CCOCCOCCOCCNc1nc(N2CCN(C(=O)CCCCCCCCCCNC(=O)[C@H]([C@@H](C)CC)n3cc(CCCCN=C(N)N)nn3)CC2)nc(N2CCN(C(=O)CCCCCCCCCCNC(=O)[C@H](CO)n3cc(CCCSC)nn3)CC2)n1 | 17% (active)

From PubChem BioAssay AID1259313 (Sanford-Burnham Center for Chemical Genomics, 2017)
